We go through four compounds from PubChem BioAssay.

A short description of assay [1]: optical density shifts of acrAB sulA E. coli – strain DRC41, OD650, 48 h, E. coli filamentation inducer project, primary screen (AID 1152).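 Note: E. coli MC1000 strain DRC41 lacking acrAB efflux pump and sulA.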 The conditions noted are these: higher = more signal, called active from +8 up or from −8 down.
Assay [2] in a line: probe aLefty1 binding on compound microarray – biochemical, small-molecule microarray, 635/667 nm fluorescence, primary screen (AID 1153).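 Note: score merges spot fluorescence with signal-to-noise ratio from the scanned slide images.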 The conditions noted are these: higher = more signal.
Assay [3] is described as follows: plasmodial surface anion channel blockers, osmotic lysis – cell-based, P. falciparum Indochina, OD700, 1 h, primary screen (AID 1154). Particulars: P. falciparum Indochina infected RBC osmotic lysis, higher = more signal, called active from +8 up or from −8 down.
The nature of assay [4]: plasmodial surface anion channel blockers, osmotic lysis – cell-based, P. falciparum Indochina, OD700, 2 h, primary screen (AID 1155).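 Note: lysis reports solute entry through the parasite surface anion channel PSAC.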 The conditions noted are these: P. falciparum Indochina infected erythrocytes, higher = more signal, called active from +8 up or from −8 down.
The nature of assay [5]: changes in parasitized red cell lysis, either direction – P. falciparum Indochina, OD700, 3 h, PSAC antagonist project, primary screen (AID 1156). The conditions noted are these: P. falciparum-infected erythrocytes, osmotic lysis, higher = more signal, called active from +8 up or from −8 down.
Assay [6] in a line: plasmodial surface anion channel blockers, osmotic lysis – cell-based, P. falciparum Indochina, OD700, 18 h, primary screen (AID 1157). Particulars: P. falciparum Indochina infected erythrocytes, osmotic lysis OD700, 18 h; higher = more signal, called active from +8 up or from −8 down.
A short description of assay [7]: S6 kinase pathway phospho-S6 level changes – cell-based, A549, cytoblot, luminescence, serum-stimulated, primary screen (AID 1158).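 Note: serum-stimulated A549 lung adenocarcinoma cells; signal is phosphorylated S6 detected by cytoblot immunostaining with HRP secondary.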 The conditions noted are these: 5 h, higher = more signal.
The target of assay [8] is NADPH oxidase 2 (Homo sapiens) (UniProt P04839). As to the kind of experiment: compounds shifting NOX2 Amplex Red fluorescence – cell-based, HEK293-NOX2, PMA-stimulated, NOX inhibitor project, primary screen (AID 1159). Note: test concentration not given here. Particulars: 45 min, higher = more signal, called active from +8 up or from −8 down.
Chain of NADPH oxidase 2 (Homo sapiens) (P04839 whole entry, looked up): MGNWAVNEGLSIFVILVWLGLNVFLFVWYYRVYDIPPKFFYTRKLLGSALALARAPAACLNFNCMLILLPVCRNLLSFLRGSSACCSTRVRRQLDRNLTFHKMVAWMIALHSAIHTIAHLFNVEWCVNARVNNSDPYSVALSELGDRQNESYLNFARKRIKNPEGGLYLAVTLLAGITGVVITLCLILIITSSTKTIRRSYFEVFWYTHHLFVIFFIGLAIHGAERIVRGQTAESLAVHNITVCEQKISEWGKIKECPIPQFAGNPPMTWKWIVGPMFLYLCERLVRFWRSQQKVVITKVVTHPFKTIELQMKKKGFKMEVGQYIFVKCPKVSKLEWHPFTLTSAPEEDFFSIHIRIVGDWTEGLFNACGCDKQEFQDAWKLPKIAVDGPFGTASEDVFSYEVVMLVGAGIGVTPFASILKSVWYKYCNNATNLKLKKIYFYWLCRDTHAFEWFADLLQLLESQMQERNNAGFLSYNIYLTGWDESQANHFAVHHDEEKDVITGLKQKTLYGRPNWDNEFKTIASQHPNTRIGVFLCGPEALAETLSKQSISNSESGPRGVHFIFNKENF
Assay [9] deals with NADPH oxidase 4 (Homo sapiens) (UniProt Q9NPH5). The assay is described as follows: compounds shifting NOX4 Amplex Red fluorescence – cell-based, HEK293-NOX4, tetracycline-induced, NOX inhibitor project, primary screen (AID 1160). Particulars: HEK293-NOX4, Amplex Red H2O2 fluorescence, 45 min; higher = more signal, called active from +8 up or from −8 down.
Chain of NADPH oxidase 4 (Homo sapiens) (Q9NPH5 whole entry, looked up): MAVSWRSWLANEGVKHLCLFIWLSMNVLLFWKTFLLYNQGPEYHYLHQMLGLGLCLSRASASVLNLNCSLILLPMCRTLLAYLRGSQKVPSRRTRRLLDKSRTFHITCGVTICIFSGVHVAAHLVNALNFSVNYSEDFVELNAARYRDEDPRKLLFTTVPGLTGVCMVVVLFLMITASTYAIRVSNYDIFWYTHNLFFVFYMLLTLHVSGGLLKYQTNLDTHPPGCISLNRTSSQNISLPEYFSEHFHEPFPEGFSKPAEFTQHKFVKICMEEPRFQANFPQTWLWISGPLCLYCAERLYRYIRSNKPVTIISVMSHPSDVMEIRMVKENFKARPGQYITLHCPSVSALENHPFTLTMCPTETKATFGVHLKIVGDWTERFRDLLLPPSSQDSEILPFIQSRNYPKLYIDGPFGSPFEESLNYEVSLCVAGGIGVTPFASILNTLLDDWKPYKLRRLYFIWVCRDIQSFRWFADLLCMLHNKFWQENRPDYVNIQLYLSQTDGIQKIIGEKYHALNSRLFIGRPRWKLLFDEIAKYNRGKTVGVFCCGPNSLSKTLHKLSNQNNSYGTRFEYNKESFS
The target of assay [10] is NADPH oxidase 5 (Homo sapiens) (UniProt Q96PH1). As to the kind of experiment: compounds shifting NOX5 Amplex Red fluorescence – cell-based, HEK293-NOX5, NOX inhibitor project, primary screen (AID 1161). Particulars: HEK293-NOX5, ionomycin, 45 min, higher = more signal.
Chain of NADPH oxidase 5 (Homo sapiens) (Q96PH1 whole entry, looked up): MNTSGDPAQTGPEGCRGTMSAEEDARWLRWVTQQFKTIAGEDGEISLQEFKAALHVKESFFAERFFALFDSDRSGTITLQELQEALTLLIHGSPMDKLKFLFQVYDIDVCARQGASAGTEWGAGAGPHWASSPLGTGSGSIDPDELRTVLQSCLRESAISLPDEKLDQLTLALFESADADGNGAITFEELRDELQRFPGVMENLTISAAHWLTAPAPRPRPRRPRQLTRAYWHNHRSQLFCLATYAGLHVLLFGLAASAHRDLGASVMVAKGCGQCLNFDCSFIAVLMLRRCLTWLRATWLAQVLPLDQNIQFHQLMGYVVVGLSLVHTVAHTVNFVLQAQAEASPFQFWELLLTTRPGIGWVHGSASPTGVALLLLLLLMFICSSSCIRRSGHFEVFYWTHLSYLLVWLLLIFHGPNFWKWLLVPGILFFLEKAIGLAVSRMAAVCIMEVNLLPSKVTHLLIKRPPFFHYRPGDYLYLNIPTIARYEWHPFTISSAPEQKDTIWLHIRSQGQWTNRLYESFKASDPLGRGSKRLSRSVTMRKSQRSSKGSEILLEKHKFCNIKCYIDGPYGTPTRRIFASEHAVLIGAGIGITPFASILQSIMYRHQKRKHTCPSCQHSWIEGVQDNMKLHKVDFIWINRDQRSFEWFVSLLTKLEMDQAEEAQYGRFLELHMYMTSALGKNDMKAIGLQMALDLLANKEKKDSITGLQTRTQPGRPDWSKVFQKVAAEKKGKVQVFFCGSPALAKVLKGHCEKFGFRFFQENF
Assay [11] is described as follows: compound effects on lung adenocarcinoma cell viability – A549, calcein-AM fluorescence, 48 h, basal, profiling panel (AID 1162). Note: test concentration not given here. Particulars: higher = more signal.
Assay [12] can be described thus: compound effects on differentiated 3T3-L1 adipocyte viability – cell-based, 3T3-L1 adipocytes, calcein-AM fluorescence, 48 h, basal, profiling panel (AID 1163). Note: test concentration not given here. The conditions noted are these: 3T3-L1 adipocytes viability, higher = more signal.
Assay [13] in a line: compound effects on hepatocellular carcinoma cell viability – HepG2, calcein-AM fluorescence, 48 h, basal, profiling panel (AID 1164). Note: test concentration not given here. Particulars: higher = more signal.
Assay [14] can be described thus: compound effects on multiple myeloma cell viability – MM1S, calcein-AM fluorescence, 48 h, basal, profiling panel (AID 1165). Note: test concentration not given here. The conditions noted are these: higher = more signal.
The nature of assay [15]: calcein-AM signal in unstimulated myeloma cells – cell-based, calcein-AM fluorescence, 48 h, PK04 Diversity Set, profiling panel (AID 1166).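 Note: cells grown under basal conditions without added stimulus; test concentration not given here.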 The conditions noted are these: RPMI8226 myeloma viability, higher = more signal.
Assay [16] in a line: JC-1 mitochondrial signal, unstimulated HepG2 cells – cell-based, JC-1 fluorescence, 24 h, 100 nL compound, profiling panel (AID 1167). Note: test concentration not given here. Particulars: HepG2 mitochondrial potential, higher = more signal.
Assay [17] can be described thus: JC-1 mitochondrial signal, unstimulated adipocytes – cell-based, JC-1 fluorescence, 3T3-L1 adipocytes, 24 h, 100 nL compound, profiling panel (AID 1168). Note: test concentration not given here. Particulars: JC-1 mitochondrial fluorescence, higher = more signal, called active from +8 up or from −8 down.
Assay [18] can be described thus: JC-1 mitochondrial signal, unstimulated myeloma cells – cell-based, JC-1 fluorescence, RPMI8226, 24 h, 100 nL compound, profiling panel (AID 1169). Note: test concentration not given here. The conditions noted are these: JC-1 mitochondrial potential fluorescence, higher = more signal.
Assay [19] in a line: JC-1 mitochondrial signal, unstimulated MM1S myeloma – cell-based, JC-1 fluorescence, 24 h, 100 nL compound, profiling panel (AID 1170). Note: test concentration not given here. The conditions noted are these: MM1S mitochondrial potential, higher = more signal.
Assay [20] in a line: resazurin metabolic signal in A549 cells – cell-based, resazurin fluorescence, 24 h, PK04 Diversity Set, profiling panel (AID 1171). Note: test concentration not given here. Particulars: A549 viability, higher = more signal, called active from +8 up or from −8 down. (Alamar Blue is a resazurin reagent that responds to reducing activity.)

Molecules are shown by their SMILES. Activity calls are given as the source filed them.

As to `C=CCNC(=O)[C@@H]1[C@H]2C(=O)O[C@H](c3ccccc3)[C@H](c3ccccc3)N2[C@H](c2ccc(OCCO)cc2)[C@@]12C(=O)N(C(=O)OCCOC)c1ccc(C#CCNC(N)=O)cc12`, the z-score was 1.43 (inactive) in assay [1]; 4.2 (inactive) in [3]; 0.921 (inactive) in assay [4]; 1.47 (inactive) in assay [5]; 0.514 (inactive) in assay [6]; 0.472 in assay [7]. Moreover, the z-score in [8] was 0.827 (inactive); in assay [9], -0.213 (inactive); in assay [10], 0.0624; in [11], -0.0901; in assay [12] it was 0.488; in assay [13], 0.219. The z-score is 0.911 in assay [14]; -1.6 in assay [15]; -0.734 in assay [16]; 0.648 (inactive) in assay [17]; -0.888 in assay [18]; 0.679 in assay [19]. The z-score in assay [20] is -0.271 (inactive). In addition, in [2], the composite z-score was 0.284.

Regarding `NC(=O)[C@@]1(Cc2ccccc2)N=C(c2ccc(OCCCO)cc2)O[C@H]1c1ccccc1`, the z-score in [1] was 1.53 (inactive); in assay [3], 16.3 (active); in assay [4], 2.07 (inactive); in assay [5] it was 0.59 (inactive); in [6], 0.639 (inactive); in assay [7], 0.151. The z-score is -0.281 (inactive) in assay [8]; 0.211 (inactive) in assay [9]; 0.495 in [10]; -0.611 in [11]; 0.422 in [12]; -0.373 in assay [13]. For the same compound, the z-score in [14] is -0.13; in assay [15], 0.0044; in [16], -0.576; in assay [17], 0.804 (inactive); in [18], -0.318; in assay [19], 0.577. Besides, in [20], the z-score was -0.0671 (inactive). Besides, in assay [2], the composite z-score came out at 0.232.

Regarding `O=C(NC1CC1)[C@@H]1c2ccccc2C(=O)N(C2Cc3ccccc3C2)[C@H]1c1ccc(CO)cc1`, the z-score in [1] was 0.412 (inactive); in assay [3] it was 2.06 (inactive); in assay [4], 0.208 (inactive); in assay [5], 0.531 (inactive); in [6], -0.112 (inactive); in [7], -0.153. For the same compound, the z-score in assay [8] was 0.0375 (inactive); in assay [9], 0.108 (inactive); in [10] it was -0.717; in assay [11], 0.201; in assay [12] it was 0.526; in assay [13], 0.116. The z-score in [14] is 0.62; in [15], -0.987; in assay [16], 2.96; in [17] it was 0.832 (inactive); in [18] it was 0.0519; in assay [19] it was 0.339. Moreover, the z-score in assay [20] is 0.888 (inactive). Further, in assay [2], the composite z-score is -0.0377.

In the case of `COc1ccc(C(=O)Nc2cccc(CN3C(=O)[C@]4(O[C@H](CCn5cc(CCO)nn5)[C@@H]([Si](C)(C)c5ccc(OC)cc5)[C@@H]4C)c4ccccc43)c2)cc1`, the z-score in [1] is -0.856 (inactive); in [3], 6.78 (inactive); in [4], 2.29 (inactive); in assay [5], 0.155 (inactive); in [6], 1.7 (inactive); in assay [7], -0.815. Also, the z-score is -1.91 (inactive) in assay [8]; -0.0331 (inactive) in assay [9]; 2.87 in [10]; -3.46 in [11]; -0.42 in assay [12]; -4.63 in assay [13]. Besides, the z-score in assay [14] is -2.47; in assay [15] it was -4.35; in [16] it was -2.18; in assay [17] it was 1.51 (inactive); in assay [18] it was -0.46; in assay [19], -2.05. For the same compound, the z-score in [20] was -6 (inactive). Besides, the composite z-score in [2] is -0.0061.
